HttQ103 aggreg: qHTS Multiplex Assay to Identify Dual Action Probes in a Cell Model of Huntington: Aggregate Formation (GFP); PC12 HttQ103-GFP aggregates, Acumen cytometry, 40 h; Potency, µM (top dose mostly 46.1 µM), for inactives: at the top dose activity change, negative = inhibition, most hits filed as inhibitors; 220,000 compounds, 1.1% hits; AID 1688, 2009; active = well fitted curve in the direction sought with a large enough effect; inconclusive = small, poorly fitted or top-dose-only effect, or another doubt; inactive = no such curve, though single readings can be large; an effect the other way counts as inactive or inconclusive; note: % is set by controls: 0 for no effect and ±100 for the full control effect; nearly all actives have a fitted effect of over 60% in size
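PC12/HTTQ103-GFP, ecdysone-inducible; teb 100 nM; cpd qHTS titration; GFP aggregates read on laser cytometer, Ex 488/Em 500-530 nm.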
HTT ATP protect: qHTS Multiplex Assay to Identify Dual Action Probes in a Cell Model of Huntington: Cytoprotection (ATP) | 230,000 compounds, 0.14% hits | PC12 HTT-Q103 induced, cytoprotection, ATP luminescence, 40 h | Potency, µM (titrated, usually from 56.4 µM), for inactives: cytoprotection (ATP increase), actives largely listed as activators; active = well fitted curve in the direction sought with a large enough effect; inconclusive = small, poorly fitted or top-dose-only effect, or another doubt; inactive = no such curve, though single readings can be large; an effect the other way counts as inactive or inconclusive; note: % of control where 0% means no effect; nearly all actives have a fitted effect of over 45% in size
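PC12 cells stably carrying ecdysone-inducible Htt exon 1 (Q103)–GFP were induced with 100 nM tebufenozide (final) alongside library compounds in a dose series. Cytoprotection was scored as retained ATP by ATPlite luminescence.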
Lamin A splicing: qHTS Assay for Modulators of Lamin A Splicing; HeLa LMNA splicing GFP/RFP minigene ratio, 48 h; Potency, µM (highest dose often 46.1 µM), for the others: at the top dose ratio change, negative = inhibition, hits mostly inhibitors; 200,000 compounds, 0.01% hits; AID 1487, 2009; active = well fitted inhibition curve with a large enough effect in the signal ratio, with a control signal flat, not every such curve was filed as active; inconclusive = small, poorly fitted or top-dose-only effect, or effect the other way, or a change in a side signal; the % refers to the signal ratio; note: % is set by controls: 0 for no effect and ±100 for the full control effect
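Read-out is the ratio of GFP to DsRed2 object intensity, acquired by 488 nm laser-scanning cytometry on HeLa lamin A-EGFP minigene reporter cells. Compound incubation 48 hrs at 37 °C in Opti-MEM with 2% FBS; DMSO 0.5% final.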
JMJD2E inh: qHTS Assay for Inhibitors of Human Jumonji Domain Containing 2E (JMJD2E). Lysine-specific demethylase 4E (Homo sapiens), B2RXH2. JMJD2E catalytic domain, FDH-coupled NADH fluorescence (FDH is formaldehyde dehydrogenase). Potency, µM (top dose mostly 57.1 µM), inactives show at the highest dose activity change, negative = inhibition, usual class: inhibitors. 230,000 compounds, 1.6% hits;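 note: 0% = wells with enzyme and -100% = buffer wells without enzyme; nearly all actives have a fitted effect of over 50% in size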
Target sequence (B2RXH2 1-337 limits assumed): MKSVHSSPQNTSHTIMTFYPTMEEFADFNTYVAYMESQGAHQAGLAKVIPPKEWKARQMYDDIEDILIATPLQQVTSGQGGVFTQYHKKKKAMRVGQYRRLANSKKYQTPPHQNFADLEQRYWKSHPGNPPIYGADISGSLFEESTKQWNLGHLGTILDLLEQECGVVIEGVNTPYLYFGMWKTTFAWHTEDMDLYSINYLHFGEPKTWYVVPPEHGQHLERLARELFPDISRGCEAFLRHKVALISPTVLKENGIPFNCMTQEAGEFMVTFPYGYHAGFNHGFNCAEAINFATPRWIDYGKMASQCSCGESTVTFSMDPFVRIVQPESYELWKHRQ
ALDH1A1 inh: qHTS Assay for Inhibitors of Aldehyde Dehydrogenase 1 (ALDH1A1) | Aldehyde dehydrogenase 1A1 (Homo sapiens), P00352 | Purified ALDH1A1, NADH fluorescence, propionaldehyde substrate | Potency, µM (highest dose often 75.3 µM), for inactives: top-dose activity, negative = inhibition, usual class: inhibitors | 220,000 compounds, 7.3% hits;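 note: plate controls were no enzyme wells and a reference inhibitor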
HPGD inh: qHTS Assay for Inhibitors of HPGD (15-Hydroxyprostaglandin Dehydrogenase); 15-hydroxyprostaglandin dehydrogenase [NAD(+)] (Homo sapiens), P15428; purified HPGD, NADH fluorescence kinetic, PGE2 substrate; Potency, µM, for inactives: at the top dose activity change, negative = inhibition, hits mostly inhibitors; 150,000 compounds, 4.3% hits; AID 894, 2007; note: % is set by controls: 0 for no effect and ±100 for the full control effect
Target sequence (P15428 whole entry, looked up): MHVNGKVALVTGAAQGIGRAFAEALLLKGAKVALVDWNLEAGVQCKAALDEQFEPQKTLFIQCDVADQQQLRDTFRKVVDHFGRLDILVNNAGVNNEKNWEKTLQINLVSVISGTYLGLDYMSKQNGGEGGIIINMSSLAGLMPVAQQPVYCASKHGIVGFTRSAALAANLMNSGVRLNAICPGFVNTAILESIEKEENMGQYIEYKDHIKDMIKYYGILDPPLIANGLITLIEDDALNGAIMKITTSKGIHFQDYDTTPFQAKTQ
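NADH formation kinetics: reaction with 30 uM PGE2 and 1 mM NAD+ (final), 20 nM enzyme, Tris-HCl pH 8 with Tween 20, after 15 min compound preincubation at room temperature. Fluorescence change, last versus first of five reads.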
An asterisk follows results filed as active; ? = inconclusive; / = not tested or not shown; [ ] = another dose, or the depositor's remark. Sampled rows, rich in hits. Any-hit rate of the full collection: about 9.2%. Unless noted, calls come from the whole dose curve; as a rule, active = well fitted inhibition curve with a large enough effect (not every such curve was filed as active); inconclusive = small, poorly fitted or top-dose-only effect, or another doubt; inactive = no such curve, though single readings can be large or run the other way. Potency is the fitted concentration of half-maximal effect.

SMILES	HttQ103 aggreg	HTT ATP protect	Lamin A splicing	JMJD2E inh	ALDH1A1 inh	HPGD inh
O=C(Nc1ccccc1)c1ccc(Cc2nc3ccccc3[nH]2)cc1	/	/	/	/	1%	-3%
COC(=O)c1cccc(NC(=O)c2nn(C(C)C)c(=O)c3ccccc23)c1	-9%	1%[10 µM]	-4%	?	-5%	-9%
Cc1nc2sc(C(=O)O)c(N)c2c2c1COC(C)(C)C2	-6%	-7%[0.074 µM]	-7%	-9%	14µM*	-13%
Cc1csc(SCC(=O)NCc2cccc(Cl)c2)n1	20%	-32%	-5%[46 µM]	2%	?	/
N#Cc1cccc(-c2nc3cnc(Nc4ccccc4)nc3n(C[C@H]3CCCO3)c2=O)c1	/	-2%	/	/	-11%	-10%
N[C@@H](COP(=O)(O)O)C(=O)O	/	-30%	-10%	2%	4%	-8%
CC(=O)Nc1nonc1-c1nnc(SCC(=O)Nc2ccc(C)cc2C)n1C	/	/	6%[46 µM]	/	/	/
Cc1cccc(N2CCN(S(=O)(=O)c3ccc(-c4cnc(C5CC5)o4)cc3)CC2)c1C	/	/	3%[46 µM]	/	/	/
CCCCCCCC[N+](CCCCCCCC)(CCCCCCCC)CCCCCCCC	/	-91%	/	/	?	1%
CC1=C2[C@H](/C=C(\C)C(=O)O)CC[C@@H](C)[C@H]2CC1	/	1%	/	/	18µM*	-5%
Cc1[nH]c2ccccc2c1NC(=O)CN1CCN(C(=O)c2ccco2)CC1	0%[9.22 µM]	8%[10 µM]	/	-1%	6.3µM*	/
CCCCCCCCCCCCCCCCCCOCC(O)CO (stereo not given)	10%	16%	13%	1%	0%	-6%
CN(C)c1nc(N)nc(CSc2ncc(Cl)cc2Cl)n1	6%	-9%	7%	-2%	-9%	8.9µM*
O=C(NCc1cccnc1)c1ccc(NC(=O)c2cccc([N+](=O)[O-])c2)cc1	3%[9.22 µM]	-74%[10 µM]	?	1%	19%	/
CCN(CC)c1ccc(C=Nc2ccc(N(C)C)cc2)c(O)c1	?	-11%	-7%	-1%	?	-2%
Cc1cccc(/C=N\NC(=O)c2csnn2)c1	-11%	-17%	1%[0.0737 µM]	7%	-52%	3.2µM*
O=C(OCC(=O)N1CCN(c2ccccc2)CC1)c1ccco1	0%	6%	1%	5%	2.2µM*	-14%
COC(=O)NC(c1ccccc1)C(C#N)C(=O)OC (stereo not given)	/	-3%[10 µM]	/	/	-1%[13.5 µM]	/
CC(=O)n1cc([C@@H]2C=C(C(=O)NCc3ccccc3)O[C@H](OCc3ccc(CO)cc3)C2)c2ccccc21	28%[9.22 µM]	-45%[10 µM]	/	10µM*	/	/
CN[C@@H]1[C@H](O)[C@H](NC)[C@@H]2O[C@]3(O)C(=O)C[C@@H](C)O[C@H]3O[C@@H]2[C@H]1O	/	51%	/	/	/	/
C=CCn1c(-c2csc(-c3ccccc3)n2)n[nH]c1=S	14%	-29%	?	-7%	0.11µM*	?
CCCN(CCC)C1=CC(=[N+]2CCCC2)CC(C)(C)C1	11µM*	34%[0.074 µM]	?	5%	3%	-21%
CCOC(=O)NCc1ccc(S(=O)(=O)Nc2ccccc2C)cc1	-8%	-21%[0.074 µM]	-9%	2%	5%	-2%
CCN(CC)S(=O)(=O)N1CCC(C(=O)NCCC2=CCCCC2)CC1	?	-62%	/	-1%	2.5µM*	/
CCOC(=O)c1c(S(=O)(=O)N2CCCC(C(=O)N3CCN(c4ccccc4)CC3)C2)c(C)n(C)c1C (stereo not given)	/	/	2%[46 µM]	/	/	/
SMILES	HttQ103 aggreg	HTT ATP protect	Lamin A splicing	JMJD2E inh	ALDH1A1 inh	HPGD inh
CCC(C)(C)n1nnnc1CN(Cc1ccc(Cl)cc1)Cc1ccco1	-11%	6%[10 µM]	1%	-1%	10µM*	-13%
COCCNS(=O)(=O)c1ccc(OCC(=O)OC)c(Cl)c1	3.2µM*	-31%[0.074 µM]	-12%	-6%	-4%	-10%
O=C(Nc1cc(-c2ccccc2)[nH]n1)c1ccc(Cl)cc1	-8%[9.22 µM]	6%[10 µM]	/	1%	-8%	/
Cc1ccc(S(=O)(=O)N(c2nc(N(C)C)nc(N(C)C)n2)n2cnnc2)cc1	-23%	-3%	3%	1%	5µM*	-5%
CC(=O)c1ccc(C)cc1OC(=O)c1cccc(F)c1	3%	-37%	-7%[9.22 µM]	-5%	?	/
Clc1ccc(Cl)c(-c2nn3c(COc4ccccc4)nnc3s2)c1	-7%	-6%[0.074 µM]	4%	-6%	3.5µM*	10µM*
CCCNC(=O)OC[C@@H]1O[C@H](CCO/N=C\c2ccc(C(=O)N3[C@H](c4ccc(C)cc4)[C@@H](C)CC[C@H]3C(=O)OC)cc2)C=C[C@@H]1Oc1ccc(OC)cc1	/	-46%[10 µM]	/	/	-5%[13.5 µM]	/
Cc1occc1-c1nnc(SCC(=O)c2ccc(F)cc2)o1	22%	-1%	6%	-1%	32µM*	?
c1ccc(-c2nnc(-c3ccccn3)nc2NC2CCCCC2)cc1	3.5µM*	-38%[10 µM]	?	?	4%	-5%
CCOC(=O)CSc1nnc(CSc2nc3sc4c(c3c(=O)[nH]2)CCC4)n1C	3%[9.22 µM]	-8%	2%	-4%	-6%	8.9µM*
Cc1ccc(NC(=O)CNc2ccc(N3CCOCC3)cc2)cc1S(=O)(=O)N(C)C	-4%	14%[10 µM]	-2%[46 µM]	-3%	10µM*	/
CCn1c(C(=O)N2CCc3ccccc3C2)cc2sccc21	-17%	-6%	-5%	-3%	-2%	3.2µM*
CCOC(=O)C1CCCN(CC(=O)NC2=Nc3ccccc3N=C(C)C2c2ccccc2)C1 (stereo not given)	1%	5%[10 µM]	16%	5%	4.5µM*	-6%
COc1ccc(C2CC(=O)C3=C(C2)Nc2ccccc2N(C(=O)C2CC2)C3c2cccnc2)cc1OC (stereo not given)	15%	-9%	-1%	-10%	14µM*	-21%
S=c1[nH]nc(-c2n[nH]c3c2CCC3)n1/N=C/C=C/c1ccco1	12%[9.22 µM]	20%[10 µM]	/	28µM*	7.1µM*	/
Cc1nn(C)cc1S(=O)(=O)N1CCN(Cc2cccc(Cl)c2)CC1	1%[9.22 µM]	9%[10 µM]	19%[46 µM]	1%	22µM*	/
C[C@@](N)(C(=O)O)c1cccc(CC(=O)O)c1	/	?	/	-2%	2%	-9%
CCCCC(CC)CNCC(CC)CCCC (stereo not given)	/	-9%	/	/	25µM*	-10%
Cc1c(NC(=O)OCCNC(=O)Nc2ccccc2)sc(=S)n1C	11%	-29%	-3%	-3%	-9%	-15%

Screening data (PubChem)
